The campaign covered roughly 16,000 compounds. About 4,000 (25%) were called active. Inconclusive results (about 26%) are left out. Calls come from the whole dose curve; as a rule, active = well fitted curve in the direction sought with a large enough effect; inconclusive = small, poorly fitted or top-dose-only effect, or effect the other way; inactive = no such curve, though single readings can be large or run the other way. The list is a sample of the results.
Molecular target: Cytochrome P450 2C9 (Homo sapiens) (UniProt P11712)
Assay: Cytochrome panel assay with activity outcomes
Conditions: recombinant CYP, pro-luciferin dealkylation, luminescence, p450-cyp2c9; series mostly up to 57.1 µM; activity, negative = inhibition: at the top concentration
% is set by controls: 0 for no effect and ±100 for the full control effect.

Chain of Cytochrome P450 2C9 (Homo sapiens) (P11712 whole entry, looked up): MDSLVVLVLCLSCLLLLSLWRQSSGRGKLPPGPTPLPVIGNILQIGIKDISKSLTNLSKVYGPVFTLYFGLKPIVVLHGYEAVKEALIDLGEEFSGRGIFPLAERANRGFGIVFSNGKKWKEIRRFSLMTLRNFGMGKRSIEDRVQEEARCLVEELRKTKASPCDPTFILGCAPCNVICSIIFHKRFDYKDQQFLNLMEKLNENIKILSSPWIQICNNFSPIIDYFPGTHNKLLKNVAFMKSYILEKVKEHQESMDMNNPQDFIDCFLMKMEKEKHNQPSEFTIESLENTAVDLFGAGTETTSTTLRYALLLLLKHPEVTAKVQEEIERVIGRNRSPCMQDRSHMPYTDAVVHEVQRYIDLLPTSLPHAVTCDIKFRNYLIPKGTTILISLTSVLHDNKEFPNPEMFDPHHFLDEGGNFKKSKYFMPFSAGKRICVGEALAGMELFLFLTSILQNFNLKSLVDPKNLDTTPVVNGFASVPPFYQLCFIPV

activity, negative = inhibition, inactive:
CCOC(=O)NNC1CC(=O)N(c2ccc(OC)cc2)C1=O (stereo not given) -14.3%
Cc1cccc(CNc2cc(-c3ccc(N(C)C)cc3)ncn2)c1 -14.7% [at 2.29 µM]
CC[C@H](C)[C@@H]1O[C@]2(CC[C@@H]1C)C[C@H]1C[C@H](CC=C(C)[C@@H](O[C@@H]3C[C@H](OC)[C@H](O[C@@H]4C[C@H](OC)[C@H](O)[C@H](C)O4)[C@H](C)O3)[C@@H](C)C=CC=C3CO[C@@H]4[C@@H](O)C(C)=C[C@@H](C(=O)O1)[C@]34O)O2 -8.8% [at 25.6 µM]
CO[C@H]1COC(=O)C/C=C\[C@@H](C)COC(=O)[C@@H](C)NC(=O)C/C=C\[C@@H]1C -12.1% [at 11.4 µM]
CC(C)NC(=O)N1CCCC2(CCN(C(=O)c3cccn3C)CC2)C1 -10.5%
NC(=S)SCCC(=O)O -6.98% [at 11.4 µM]
COCCNc1ccnc(-c2ccccc2C)n1 -5% [at 2.29 µM]
Cc1cccc(CNc2cc(-c3ccccc3Cl)ncn2)c1 4.64% [at 2.29 µM]
COc1c(O)ccc2c1CN1CCc3cc4c(cc3[C@@H]1C2)OCO4 1.47% [at 11.4 µM]
C[C@@H]1/C=C\CC(=O)OC[C@H](C)C(=O)N[C@@H](Cc2ccccc2)C(=O)OC1 10.4% [at 11.4 µM]
O=C(O)[C@H](CCc1ccccc1)N1C(=O)c2ccccc2C1=O -7.78% [at 11.4 µM]
COc1cccc(-c2cc(NCc3cnc(C)cn3)ncn2)c1 6.07% [at 2.29 µM]
O=[N+]([O-])c1ccc2c(c1)S(=O)c1ccccc1-2 (stereo not given) -1.14% [at 11.4 µM]
CC[n+]1c(/C=C/Nc2ccccc2)oc2ccccc21 3.83%
CCCOc1ccc(-c2nc(N)n[nH]2)cc1 -24.8%
N[C@@H](Cc1cccc([N+](=O)[O-])c1)C(=O)O 16.8% [at 11.4 µM]
O=S1(=O)N[C@H]2CC[C@@H]3NS(=O)(=O)N[C@H]4CC[C@H](N1)N4S(=O)(=O)N23 -6.3% [at 11.4 µM]
CC(C)CO/N=C1/C[C@@H](O)[C@@H](O)[C@@H]2[C@@H]3C(=O)N(Cc4ccc5c(c4)OCO5)C(=O)[C@H]3CC[C@H]12 -12.4% [at 11.4 µM]
NC(=O)c1ccc(N2CCCCC2)c(N2C(=O)C3CC=CCC3C2=O)c1 (stereo not given) -18.8%
COCC(=O)N1CCC2(CCCN(C(=O)Nc3cccc(F)c3)C2)CC1 -2.36%
O=C(Nc1ccc(Cl)c(Cl)c1)N1CCC(N2CCCCC2)CC1 -11.4%

AC50, active:
Fc1ccccc1NC(=S)NCCc1ccccc1 7.94 µM
CC(C)OC(=O)c1cc2c(ccn2C)n1CC(=O)N1CCC(Cc2ccccc2)CC1 14.1 µM
Cc1ccc(CSc2nnc(C(F)(F)F)n2Cc2ccc(F)cc2)cc1 4.47 µM
CCCOc1ccc(C2C(=O)N(C3CCCCC3)CC(=O)N2C2CC2)cc1OC (stereo not given) 10 µM
CC12CC(NC(=O)N1c1cccc(C(=O)NCc3ccccc3)c1)c1ccccc1O2 (stereo not given) 3.98 µM
COc1cc(-c2nc3ccccn3c2/N=C/c2ccccc2)ccc1O 14.1 µM
CCCc1cc2c(n1Cc1cc(F)cc(F)c1)C(C)C1CN(C(=O)c3ccccc3)C(C)(C(=O)OC)C21 (stereo not given) 6.31 µM
O=C1NC(c2cccc([N+](=O)[O-])c2)=CCN1c1ccccc1O 1 µM
Cc1ccc(OCC(=O)N2CCN(c3ccc([N+](=O)[O-])c(N4CCOCC4)c3)CC2)cc1 7.94 µM
CCOC(=O)c1sc(=N)n(-c2ccc(OC)cc2)c1C 3.16 µM
O=C(Nc1ccnc(-c2cccnc2)n1)c1ccccc1Cl 15.8 µM
CC(=O)Nc1ccc(NC(=O)CSc2nnc(-c3ccccc3)n2Cc2ccc3c(c2)OCO3)cc1 11.2 µM
CN(C)c1ncc2nc(CCc3ccccc3)c(=O)n(-c3ccccc3)c2n1 12.6 µM
NS(=O)(=O)c1ccc(NCc2ccccc2OCc2ccccc2F)cc1 3.98 µM
CCn1c(SCc2nc3ccccc3[nH]2)nnc1-c1ccc(OC)cc1 12.6 µM
CCS(=O)(=O)c1ccc(C(=O)Nc2ccccc2)c(Cl)c1Cl 10 µM
Cc1ccc(-n2c(C)cc(C(=S)N3CCOCC3)c2C)cc1C 11.2 µM
Cc1ccccc1OC1C(=O)N(Cc2ccc3c(c2)OCO3)C1c1sccc1C (stereo not given) 7.94 µM
Cc1ccc(C(c2ccc(C)o2)c2cccc([N+](=O)[O-])c2O)o1 1.26 µM
CC(C)(CNC(=O)c1ccc([N+](=O)[O-])c(Cl)c1)CNC(=O)c1ccc([N+](=O)[O-])c(Cl)c1 0.891 µM
O=c1cnc2cnc(Oc3ccccc3)nc2n1Cc1cccs1 25.1 µM
Cc1nc2ncnn2c(C)c1CCC(=O)Nc1ccc(S(=O)(=O)N2CCCCCC2)cc1 3.16 µM
Clc1ccc2c(c1)C(c1cccs1)=NNC(c1cccnc1)=N2 11.2 µM

AC50, inactive:
c1ccc2[nH]c(NC3=NCCC3)nc2c1

— PubChem BioAssay AID1851 (National Center for Advancing Translational Sciences (NCATS), 2009)
